The campaign covered roughly 310,000 compounds. About 2,200 (0.71%) showed an effect of 50% or more. The effect is printed as a negative number. Many of the other results were omitted from the sample, so strong results are more common in it than they were.
Each compound was assayed against human ether-à-go-go-related gene (hERG) potassium channel (human, UniProt Q12809) (assay: primary screen, population patch clamp on CHO cells stably expressing hERG; higher = less effect of the substance).
human ether-à-go-go-related gene (hERG) potassium channel, sequence (Q12809 whole entry, looked up): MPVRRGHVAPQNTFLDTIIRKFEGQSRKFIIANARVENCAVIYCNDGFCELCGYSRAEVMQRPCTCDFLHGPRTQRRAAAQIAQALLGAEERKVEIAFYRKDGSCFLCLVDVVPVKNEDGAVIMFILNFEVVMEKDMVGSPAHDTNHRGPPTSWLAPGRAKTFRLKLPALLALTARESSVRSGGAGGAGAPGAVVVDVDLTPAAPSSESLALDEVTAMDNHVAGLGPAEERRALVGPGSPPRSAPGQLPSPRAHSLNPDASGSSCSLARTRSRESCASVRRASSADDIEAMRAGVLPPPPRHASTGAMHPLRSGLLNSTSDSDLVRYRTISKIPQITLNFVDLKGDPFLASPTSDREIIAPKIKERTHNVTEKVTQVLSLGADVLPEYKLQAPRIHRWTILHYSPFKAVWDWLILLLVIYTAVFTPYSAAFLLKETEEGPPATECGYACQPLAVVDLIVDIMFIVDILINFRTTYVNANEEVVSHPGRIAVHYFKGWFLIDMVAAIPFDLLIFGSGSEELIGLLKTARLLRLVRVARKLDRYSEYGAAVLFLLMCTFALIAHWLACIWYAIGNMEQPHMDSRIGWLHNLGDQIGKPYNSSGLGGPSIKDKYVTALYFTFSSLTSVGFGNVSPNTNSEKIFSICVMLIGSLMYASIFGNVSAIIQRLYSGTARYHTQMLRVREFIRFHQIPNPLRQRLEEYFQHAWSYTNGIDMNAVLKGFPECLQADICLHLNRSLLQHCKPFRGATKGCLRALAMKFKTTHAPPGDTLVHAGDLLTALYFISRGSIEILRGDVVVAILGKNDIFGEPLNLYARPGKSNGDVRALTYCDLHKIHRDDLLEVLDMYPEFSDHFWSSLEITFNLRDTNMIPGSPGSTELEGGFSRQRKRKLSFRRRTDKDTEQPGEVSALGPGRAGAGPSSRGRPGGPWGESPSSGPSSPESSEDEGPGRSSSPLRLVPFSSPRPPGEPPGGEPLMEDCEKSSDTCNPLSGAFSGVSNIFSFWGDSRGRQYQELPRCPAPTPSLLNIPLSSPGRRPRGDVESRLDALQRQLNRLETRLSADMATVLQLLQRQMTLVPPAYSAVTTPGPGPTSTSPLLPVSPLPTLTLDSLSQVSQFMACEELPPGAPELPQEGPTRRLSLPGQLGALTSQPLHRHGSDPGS

Row | SMILES | hERG current change (%, negative = inhibition) at 1uM [%]
1 | O=C(NCCN1CCN(C(=O)c2ccc(F)cc2)CC1)C(=O)NCc1ccccc1 | -75.1
2 | Cc1ccccc1NC(=O)CSC(N)=O | 24
3 | O=C(CNC(=S)N(CCCN1CCOCC1)Cc1cccs1)NCc1ccc(Cl)cc1 | -61.3
4 | COc1cc(CNCCc2ccc(S(N)(=O)=O)cc2)ccc1OCc1ccc(Cl)cc1.Cl | -1.77
5 | O=P(C(Cl)Cl)(N1CCOCC1)N1CCOCC1 | 17.8
6 | CC(C)c1ccc(-c2nc(N3CCCCCC3)nc3n[nH]c(N)c23)cc1 | 10.2
7 | COc1cccc(CN2CCN(C(=O)COc3ccc4ccccc4c3)CC2)c1 | 10.5
8 | O=C(CNC(=O)c1ccc(Oc2ccccc2)cc1)OC1CCCCC1=O (stereo not shown) | -58.8
9 | Cc1c(C(=O)OC2CCCCC2)sc2nc[nH]c(=O)c12 | 16
10 | Cc1ccc(-c2noc(CN3CCCCC3)n2)cc1 | 31.5
11 | Cl.NS(=O)(=O)c1ccc(CCNCc2cc(Br)ccc2OCc2ccccc2)cc1 | -44.9
12 | Cc1c(N=C/C=C2/N(C)c3ccccc3C2(C)C)c(=O)n(-c2ccccc2)n1C | -5.46
13 | Cc1cc(C(=O)CN2CCN(CC(=O)Nc3cccc(F)c3)CC2)c(C)n1C1CC1 | -7.82
14 | Cl.O=C1Cc2ccccc2Sc2cc(OCCCN3CCCCC3)ccc21 | -29.1
15 | [Cl-].c1ccc(C[n+]2cccc3c4ccccc4ccc32)cc1 | -2.14
16 | COc1cc(Cl)c(C)cc1NC(=O)COc1ccccc1[N+](=O)[O-] | -2.79
17 | CCCC(C(=O)OCC)P(=O)(c1ccccc1)c1ccccc1 (stereo not shown) | -0.896
18 | OCC1(CCc2ccccc2)CCN(Cc2c(F)ccc(F)c2F)CC1 | 7.97
19 | CSCCC(=O)N(C)CC1CCN(CCc2cccc(C(F)(F)F)c2)CC1 | -27.3
20 | CCN(CC(=O)NCc1ccc(Cl)cc1)C(=O)/C=C/c1ccccc1 | -1.79
21 | CCCCCn1c(SC(C)C(C)=O)nc2c1c(=O)[nH]c(=O)n2C (stereo not shown) | -91.2
22 | Cc1ccc([N+](=O)[O-])c(OCCCN2CCCCCC2)c1.O=C(O)C(=O)O | -14.5

Row | SMILES | hERG current change (%, negative = inhibition) at 1uM [%]
23 | O=C(ONC1=NCCCCC1)c1cccc([N+](=O)[O-])c1 | 11.8
24 | Cc1cccn2c(=O)c3cc(S(=O)(=O)c4ccccc4)c(=N)n(Cc4cccnc4)c3nc12 | -3.7
25 | CCCc1cc(=O)oc2cc(C)cc(OCC(=O)NCCCn3ccnc3)c12 | -66.7
26 | CCC(=O)Nc1ccc(C(=O)n2nc(C)cc2C)cc1 | 1.88
27 | Cc1nonc1NC(=O)CSc1nnc(-c2ccoc2C)n1-c1cccc(Cl)c1 | -58.8
28 | COc1cn(-c2ccccc2)nc1C(=O)OCC(=O)Nc1ccc(C)c(C)c1 | 12.1
29 | Nc1c(-c2ccc(Cl)cc2)cnc2c(-c3ccccc3)cnn12 | 18.5
30 | CCN(CC(=O)Nc1ccc(NC(C)=O)cc1)C(=O)c1sc2nc3n(c(=O)c2c1C)CCC3 | 10.2
31 | COc1ccnc2c1c(=O)n(Cc1cccc(F)c1)c(=O)n2C | 8.91
32 | Cc1[nH]nc2c1C(c1ccccc1F)CC(=O)N2 (stereo not shown) | -1.84
33 | CCOc1ccc(CN(C)CC(=O)NCc2ccc(F)cc2)cc1 | -78.6
34 | COC(=O)CCC(=O)N(C)CC1CCCN(CCc2cccc(C(F)(F)F)c2)C1 (stereo not shown) | -39.9
35 | Cc1nc(NC(=O)CC(C)C)sc1-c1csc(Nc2ccc(Cl)cc2)n1 | 12.5
36 | Nc1nc(CN2CCN(c3ccccc3F)CC2)nc(Nc2ccc3c(c2)OCCO3)n1 | -38
37 | COc1ccc(C(=O)N2CCC(C(=O)Nc3ccc4c(c3)OCO4)CC2)cc1 | -59
38 | O=C(CN1CCN(C(=O)C2COc3ccccc3O2)CC1)Nc1ccccc1 (stereo not shown) | -22.5
39 | CN1CCN(CCN2CCn3c2nc2ccccc23)CC1.Cl | 5.64
40 | CCC(=O)N(CCCN(C)C)c1nc(-c2cc(OC)ccc2OC)cs1.Cl | -8.76
41 | CCN1CCN(c2cc(C)c3cc(NC(=S)N(CC)CC)ccc3n2)CC1 | -8.83
42 | CCN1C(=O)[C@H]2[C@@H](c3ccc(-c4ccc(OC)cc4)cc3)N3CCC[C@@]3(C(=O)OC)[C@H]2C1=O.O=C(O)C(F)(F)F | 11.6
43 | O=C(NC12CC3CC(CC(C3)C1)C2)c1ccc(-c2cccc(Cl)c2)o1 | 21.9
